A number with no mark means an inactive call. For some assays here: Potency and affinity values are given separately. The source made the active and inactive calls. Unless noted, the rule behind the calls is not given here.

A short description of assay [1]: antimalarial activity against Dd2 strain (AID 2302;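 active = growth inhibition above 50% at the single 2 µM test dose, taken to imply half-maximal potency below 2 µM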;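 note: 0% = DMSO untreated growth and 100% = chloroquine plus artemisinin killed control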). Conditions: P. falciparum Dd2 in RBCs, LDH growth readout, 72 h; at 2 µM; active compounds read high.
Assay [2] is described as follows: HepG2 cytotoxicity, primary screen, cytotoxicity control for P. falciparum antimalarial project, cell-based, ATP luminescence (AID 2303;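 active = inhibition above 50%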;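 note: 0% = DMSO wells and 100% = digitonin-killed cells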). Conditions: HepG2 viability, 24-48 h, at 10 µM, active compounds read high.
The target of assay [3] is L-lactate dehydrogenase (Plasmodium falciparum (isolate CDC / Honduras)) (UniProt Q27743). Kind of assay: PfLDH activity inhibition – cell lysate, 3D7 strain, counter-screen for P. falciparum growth inhibition project (AID 2304).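 Note: 0% = vehicle and 100% = reference inhibitor.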 Conditions: P. falciparum 3D7 crude extract, LDH APAD/NBT absorbance; at 2 µM; active compounds read high. Background: The purpose of a counterscreen is to sort out artefacts and off-target activity.
Chain of L-lactate dehydrogenase (Plasmodium falciparum (isolate CDC / Honduras)) (Q27743 whole entry, looked up): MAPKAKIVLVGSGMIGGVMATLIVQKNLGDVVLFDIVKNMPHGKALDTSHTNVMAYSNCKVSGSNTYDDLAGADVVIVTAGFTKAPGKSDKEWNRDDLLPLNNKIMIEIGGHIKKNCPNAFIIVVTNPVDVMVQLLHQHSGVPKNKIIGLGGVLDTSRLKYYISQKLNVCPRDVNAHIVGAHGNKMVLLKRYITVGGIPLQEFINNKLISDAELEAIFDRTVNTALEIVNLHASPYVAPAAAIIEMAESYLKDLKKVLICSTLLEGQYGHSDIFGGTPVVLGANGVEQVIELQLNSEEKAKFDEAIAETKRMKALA

A short description of assay [4]: inhibition of 3D7 malaria parasite growth – strain 3D7 (AID 2306).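 Note: 0% = DMSO wells and 100% = chloroquine plus artemisinin control wells.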 Conditions: P. falciparum 3D7 erythrocytic growth, LDH absorbance, 72 h; at 2 µM; active compounds read high.
Assay [5] has as its target Calcium-dependent protein kinase 1 (Plasmodium falciparum (isolate 3D7)) (UniProt P62344). Kind of assay: PfCDPK1 kinase inhibitors, biochemical, TCAMS library (AID 1159585; cut-off not given, nearly all actives have IC50 up to about 0.98 µM;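 note: inhibitors leave more ATP so luminescence rises with inhibition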). As to conditions: recombinant PfCDPK1, Kinase-Glo ATP depletion luminescence. In general terms: In Kinase-Glo more light means more ATP remaining.
Assay [6] addresses Plasmodium falciparum protein kinase 6 (PK6, PF3D7_1337100) (UniProt Q8IDW1). The assay is described as follows: PfPK6 kinase inhibitors, biochemical, TCAMS library (AID 1159586). Conditions: recombinant PfPK6, Kinase-Glo ATP depletion luminescence.
Assay [7] concerns the target Protein kinase 7 (PK7), Plasmodium falciparum 3D7 (PF3D7_0213400) (UniProt Q7YTF7). The assay is described as follows: inhibition of Plasmodium PK7 catalytic activity – biochemical, TCAMS antimalarial set, Kinase-Glo luminescence (AID 1159587). As to conditions: recombinant PfPK7, Kinase-Glo ATP depletion luminescence.
Assay [8] addresses Calcium-dependent protein kinase 4 (Plasmodium falciparum (isolate 3D7)) (UniProt Q8IBS5). Kind of assay: PfCDPK4 kinase inhibitors, biochemical, TCAMS library (AID 1159588; cut-off not given, nearly all actives have IC50 up to about 0.91 µM). As to conditions: recombinant PfCDPK4, Kinase-Glo ATP depletion luminescence.

Chain of Calcium-dependent protein kinase 1 (Plasmodium falciparum (isolate 3D7)) (P62344 whole entry, looked up): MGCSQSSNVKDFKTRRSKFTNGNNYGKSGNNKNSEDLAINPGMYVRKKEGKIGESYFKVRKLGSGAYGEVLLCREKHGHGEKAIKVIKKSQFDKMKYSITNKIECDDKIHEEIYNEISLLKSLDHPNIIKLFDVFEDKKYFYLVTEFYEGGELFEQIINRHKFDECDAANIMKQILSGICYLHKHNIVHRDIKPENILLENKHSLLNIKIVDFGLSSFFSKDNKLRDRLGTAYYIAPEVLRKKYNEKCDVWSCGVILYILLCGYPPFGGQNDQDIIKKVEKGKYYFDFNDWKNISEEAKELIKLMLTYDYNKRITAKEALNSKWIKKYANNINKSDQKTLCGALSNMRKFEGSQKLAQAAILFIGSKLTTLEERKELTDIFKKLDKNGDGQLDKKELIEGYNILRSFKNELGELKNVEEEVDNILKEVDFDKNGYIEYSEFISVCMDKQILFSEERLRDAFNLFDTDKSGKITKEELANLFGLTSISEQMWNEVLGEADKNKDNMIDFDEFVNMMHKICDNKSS
Chain of Plasmodium falciparum protein kinase 6 (PK6, PF3D7_1337100) (Q8IDW1 1-305): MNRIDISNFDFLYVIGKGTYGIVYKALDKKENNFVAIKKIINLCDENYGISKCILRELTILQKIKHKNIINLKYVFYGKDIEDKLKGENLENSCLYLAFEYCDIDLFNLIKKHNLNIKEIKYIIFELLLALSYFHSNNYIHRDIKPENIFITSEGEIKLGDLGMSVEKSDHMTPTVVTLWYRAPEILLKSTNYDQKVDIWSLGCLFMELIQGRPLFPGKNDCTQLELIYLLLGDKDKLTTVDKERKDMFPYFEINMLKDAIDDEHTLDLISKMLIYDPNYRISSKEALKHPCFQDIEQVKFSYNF
Chain of Calcium-dependent protein kinase 4 (Plasmodium falciparum (isolate 3D7)) (Q8IBS5 whole entry, looked up): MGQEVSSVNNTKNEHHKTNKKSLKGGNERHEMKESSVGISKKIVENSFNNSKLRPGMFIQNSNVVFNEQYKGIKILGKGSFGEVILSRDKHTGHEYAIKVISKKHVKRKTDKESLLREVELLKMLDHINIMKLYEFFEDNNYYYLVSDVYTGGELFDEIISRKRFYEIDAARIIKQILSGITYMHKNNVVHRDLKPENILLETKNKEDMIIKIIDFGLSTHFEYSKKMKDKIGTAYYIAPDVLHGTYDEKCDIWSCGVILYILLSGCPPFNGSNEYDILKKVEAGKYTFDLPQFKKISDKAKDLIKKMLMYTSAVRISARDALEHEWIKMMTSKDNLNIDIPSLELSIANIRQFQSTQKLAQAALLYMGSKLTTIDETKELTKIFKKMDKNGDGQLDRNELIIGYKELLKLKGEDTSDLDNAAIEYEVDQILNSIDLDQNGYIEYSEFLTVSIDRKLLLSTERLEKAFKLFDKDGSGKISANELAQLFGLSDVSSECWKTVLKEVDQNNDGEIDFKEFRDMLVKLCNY
Chain of Protein kinase 7 (PK7), Plasmodium falciparum 3D7 (PF3D7_0213400) (Q7YTF7 1-343): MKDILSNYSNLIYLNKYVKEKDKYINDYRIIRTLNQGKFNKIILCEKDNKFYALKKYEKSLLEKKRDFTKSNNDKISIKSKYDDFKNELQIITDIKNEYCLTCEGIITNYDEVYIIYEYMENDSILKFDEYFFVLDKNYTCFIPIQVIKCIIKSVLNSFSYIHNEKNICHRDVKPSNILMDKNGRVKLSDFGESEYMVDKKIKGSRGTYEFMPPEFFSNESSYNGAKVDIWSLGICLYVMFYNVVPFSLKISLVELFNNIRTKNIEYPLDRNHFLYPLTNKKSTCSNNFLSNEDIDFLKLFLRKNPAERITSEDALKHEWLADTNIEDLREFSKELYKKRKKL

A word on the inhibition: it is the change of the read-out against control, counted positive when it falls. On to `CC(=O)Nc1ncc(C(=O)Nc2cccc(-c3cccc(-c4nc5ccc(F)cc5[nH]4)c3)c2)s1`, for which the growth inhibition in assay [1] was 93% (active); in assay [4] it was 101% (active). The inhibition in assay [2] is 27%; in assay [3] it was 5%. The result in assay [5], in assay [6], in assay [7] and in assay [8] was inactive.
Turning to `COc1ccc(NS(=O)(=O)c2ccc(C(=O)Nc3ccc(OC(F)(F)F)cc3)cc2)cc1N1CCN(CC2CC2)CC1`, the growth inhibition in assay [1] is -2%; in assay [4], 89% (active). Further, the results for the inhibition in assay [2] and in assay [3] were 18% and 3%, respectively. Besides, the outcome in assay [5], in assay [6], in assay [7] and in assay [8] was inactive.
In the case of `Cc1cc2nc(-c3ccc(SCC(=O)Nc4ccc5c(c4)OCCO5)nc3)[nH]c2cc1C`, the growth inhibition in assay [1] is 6%; in assay [4], 85% (active). Further, the inhibition in assay [2] is 17%; in assay [3], 9%. Further, the result in assay [5], in assay [6], in assay [7] and in assay [8] was inactive.
Regarding `O=C(N[C@@H](CC1CCCCC1)C(=O)NC1CCCCC1)c1ccc(O)c(-c2cccc(C(F)(F)F)c2)c1`, the results for the growth inhibition in assay [1] and in assay [4] were 95% (active) and 100% (active), respectively. The inhibition in assay [2] was -7%; in assay [3], -1%. For the same compound, the outcome in assay [5], in assay [6], in assay [7] and in assay [8] was inactive.
As to `NC(=O)CCC(NC(=O)CNC(=O)Nc1cccc(C(F)(F)F)c1)C(=O)O` (configuration not stated), the growth inhibition is 93% (active) in assay [1] and 97% (active) in assay [4]. For the same compound, the inhibition in assay [2] is 1%; in assay [3], 4%. Besides, the outcome in assay [5], in assay [6], in assay [7] and in assay [8] was inactive.
Turning to `CC1CN(Cc2ccc(-c3ccc(-c4nc5ccc(F)cc5[nH]4)cc3)cc2)CC(C)O1` (configuration not stated), the values for the growth inhibition in assay [1] and in assay [4] were 93% (active) and 96% (active), respectively. The inhibition was 40% in assay [2] and -1% in assay [3]. The outcome in assay [5], in assay [6], in assay [7] and in assay [8] was inactive.
As for `O=C(/C=C/c1cccc2c1OCO2)Nc1ccnc2ccncc12`, the growth inhibition in assay [1] is 35%; in assay [4], 90% (active). The inhibition in assay [2] was 17%; in assay [3] it was -4%. The result in assay [5], in assay [6], in assay [7] and in assay [8] was inactive.
`O=S(=O)(Nc1cccc(CCN2CCCCC2CCN2CCCC2)c1)c1ccc(Oc2ccccc2)cc1` (configuration not stated): the results for the growth inhibition in assay [1] and in assay [4] were 1% and 94% (active), respectively. Moreover, the inhibition in assay [2] is 52% (active); in assay [3], -2%. Moreover, the outcome in assay [5], in assay [6], in assay [7] and in assay [8] was inactive.
As for `Oc1ccc2ccccc2c1CNCCC1CCCCC1`, the growth inhibition in assay [1] and in assay [4] was 99% (active) each time. Further, the inhibition in assay [2] is 16%; in assay [3], 5%. The result in assay [5], in assay [6], in assay [7] and in assay [8] was inactive.
With `CS(=O)(=O)c1ccc(CCNCc2ccc(-c3ccc(CN(C(=O)c4ccc(Cl)nc4)C4CCN(Cc5ccccc5)CC4)cc3)nc2)cc1`, the growth inhibition in assay [1] is 70% (active); in assay [4] it was 93% (active). Moreover, the inhibition is 24% in assay [2] and -2% in assay [3]. Moreover, the outcome in assay [5], in assay [6], in assay [7] and in assay [8] was inactive.
With `CC1(CCc2ccccc2)N=C(Nc2ccc(Cl)cc2)N=C(N)C1c1ccc(Cl)c(Cl)c1` (configuration not stated), the growth inhibition in assay [1] is 98% (active); in assay [4] it was 102% (active). Besides, the inhibition in assay [2] is 81% (active); in assay [3] it was -6%. Further, the outcome in assay [5], in assay [6], in assay [7] and in assay [8] was inactive.
Turning to `COc1cc(Nc2ccnc3cc(-c4ccccn4)ccc23)cc(OC)c1OC`, the growth inhibition in assay [1] is 0%; in assay [4] it was 91% (active). In addition, the figures for the inhibition in assay [2] and in assay [3] were -9% and -1%, respectively. Further, the outcome in assay [5], in assay [6], in assay [7] and in assay [8] was inactive.
Consider `c1ccn2c(-c3ncnc(NCc4ccc5c(c4)CCO5)n3)cnc2c1`, for which the growth inhibition is 47% in assay [1] and 86% (active) in assay [4]. Moreover, the inhibition in assay [2] was 12%; in assay [3] it was 0%. Also, the result in assay [5], in assay [6], in assay [7] and in assay [8] was inactive.
Turning to `CCCCCc1cc(O)c2c(c1)OC(C)(C)C=C2C1=CCN(Cc2ccsc2)CC1`, the growth inhibition is 48% in assay [1] and 98% (active) in assay [4]. Further, the inhibition in assay [2] was 20%; in assay [3] it was -1%. In addition, the result in assay [5], in assay [6], in assay [7] and in assay [8] was inactive.
Turning to `O=C(Nc1ccc(-c2ccccc2)s1)N[C@H]1CCN(Cc2ccc(OCCCN3CCCCC3)cc2)C1`, the growth inhibition in assay [1] is 40%; in assay [4], 102% (active). Further, the values for the inhibition in assay [2] and in assay [3] were 5% and -6%, respectively. Moreover, the outcome in assay [5], in assay [6], in assay [7] and in assay [8] was inactive.
Turning to `Cc1cccc2[nH]c(-c3cccc(-c4ccc(CNCc5ccc(S(C)(=O)=O)cc5)cc4)c3)nc12`, the growth inhibition in assay [1] is 98% (active); in assay [4], 101% (active). The inhibition in assay [2] is 8%; in assay [3] it was 6%. The result in assay [5], in assay [6], in assay [7] and in assay [8] was inactive.
Turning to `Cc1cc2[nH]c(-c3ccc(C(=O)NCCCN4CCN(c5cccc(Cl)c5)CC4)cc3F)nc2cc1Cl`, the growth inhibition in assay [1] is 79% (active); in assay [4] it was 99% (active). Moreover, the inhibition was -2% in assay [2] and 5% in assay [3]. In addition, the result in assay [5], in assay [6], in assay [7] and in assay [8] was inactive.
On to `CNC(=O)CNC(=O)COc1cccc2ccccc12`, for which the results for the growth inhibition in assay [1] and in assay [4] were -6% and 98% (active), respectively. The inhibition in assay [2] was 3%; in assay [3], -8%. Further, the outcome in assay [5], in assay [6], in assay [7] and in assay [8] was inactive.
Regarding `COc1ccccc1CCNC(=O)c1cc(Br)cc(N2CCN(c3ccncc3)CC2)c1`, the values for the growth inhibition in assay [1] and in assay [4] were 32% and 84% (active), respectively. Further, the inhibition was 38% in assay [2] and 4% in assay [3]. Moreover, the result in assay [5], in assay [6], in assay [7] and in assay [8] was inactive.
